# This is part of a sample that, as a whole, favours compounds with a hit. Of some 83,000 tested, about 20% had one in any assay.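 Note: values are percent growth. 100 is the growth of untreated cells, values between 100 and 0 indicate rising inhibition; between -100 and 0 indicates cell death.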 Active and inactive are the calls of the source.
# Tested on: SW-620 colon
# Assay: NCI-60 one-dose screen, 48 h (100 = growth as untreated, 0 = no growth, -100 = all killed)
# Conditions: 10 µM unless noted
# Description: Growth inhibition of the SW-620 human tumor cell line is measured as a screen for anti-cancer activity. Cells are grown in 96 well plates and exposed to the test compound for 48 hours. Compounds are tested at a single concentration, which is 10^-5 M for most compounds. The reported endpoint is percent growth (GI% or GIPRCNT), where numbers from 0 - 100% represent growth inhibition, and numbers from -100% - 0 represent cell death. For example, a value of 40 represents 60% growth inhibition. A value of 0 means no net growth occurred over the course of the experiment. A value of -40 indicates 40% of cells at the beginning of the experiment died by the end of the experiment. A value of -100 means all cells are dead at the end of the experiment.
# NCI-60 Human Tumor Cell Lines Screen was performed using the standard one-dose NCI protocol, which is described in more detail at https://dtp.cancer.gov/discovery_development/nci-60/default.htm.
# Compounds with GIPRCNT values below 10 were considered active. Activity score was based on GIPRCNT using the following formula: […]
# Score is 0 for GIPRCNT values of 100 or above, 50 for GIPRCNT values of 0, and 100 for GIPRCNT values of -100.
row,SMILES,growth
1,N#CC(C#N)=Cc1c(-c2ccccc2)[nH]c2ccccc12,21.1% (inactive)
2,CCOc1c(Br)cc(C2C(C(=O)OC)=CN(C)C=C2C(=O)OC)cc1OC,58% (inactive)
3,CSc1nc2c(c(=O)[nH]1)N=C1c3ccccc3C(=O)C1C(c1ccc(F)cc1)N2 (stereo not given),54.5% (inactive)
4,COc1ccc(C2c3ccc4ccccc4c3Oc3ncn(CCCn4ccnc4)c(=N)c32)cc1OC (stereo not given),64.4% (inactive)
5,Oc1[nH]c2ccccc2c1N=Nc1nnc2n1N=C(c1ccccc1)CS2,106% (inactive)
6,COc1cc(/C=C/C(=O)c2c(C)nc3ccccc3c2/C=C/c2ccccc2)cc(OC)c1OC,0.233% (active)
7,COc1cc(C2C3=C(COC3=O)N(CCO)c3cc4c(cc32)CCC4)cc(OC)c1O (stereo not given),12.1% (inactive)
8,CC[C@]1(O)C[C@@H]2CN(CCc3c([nH]c4ccccc34)[C@@](C(=O)OC)(c3cc4c(cc3OC)N(C)[C@H]3[C@@](O)(C(=O)OC)[C@H](OC(C)=O)[C@]5(CC)C=CCN6CC[C@]43[C@@H]65)C2)C1,22.7% (inactive)
9,COc1cc(C(C)n2cc(-c3ccccc3)nn2)ccc1OC1CCCCC1 (stereo not given),75.5% (inactive)
10,CC(=O)SC1CC(=O)C=C2CCC3C4CCC(=O)OC4(C)CCC3C21C (stereo not given),103% (inactive)
11,O=c1oc2ccc(Br)cc2c(=O)n1-c1ccc(F)cc1F,16.3% (inactive)
12,Clc1ccc(Nc2scc3[n+]2CCC3)cc1,96.9% (inactive)
13,COc1cccc(C(=O)Cn2cc(/C=C(\C#N)S(=O)(=O)c3ccccc3)c3ccccc32)c1,95.5% (inactive)
14,CCOC(=O)c1cnc2ccc(Cl)cc2c1NCCCN(C)C,14.6% (inactive)
15,NC(CCc1nc2ccccc2c(=O)[nH]1)C(=O)O (stereo not given),102% (inactive)
16,O=C(CN1C=NC2C(N3CCOCC3)=NC=NC21)c1cccc2ccccc12 (stereo not given),96% (inactive)
17,O=C(N/N=C/c1ccccc1Cl)C(=O)Nc1cccc(C(F)(F)F)c1,104% (inactive)
18,COc1cc(/C=C2\CCC/C(=C\c3cc(CN4CCOCC4)c(O)c(OC)c3)C2=O)cc(CN2CCOCC2)c1O,31.1% (inactive)
19,Cc1ccc(C)c(-c2csc(Nc3ccc(C)c(C)c3)n2)c1,-33% (active)
20,Clc1ccc(COc2ccc(Nc3ncnc4onc(-c5ccccc5)c34)cc2)cc1,68.1% (inactive)

row,SMILES,growth
1,COc1ccc(OC)c(NC(=O)/C(C#N)=C/c2ccco2)c1,106% (inactive)
2,O=c1oc2ccc(I)cc2c(=O)n1-c1ccc(I)cc1F,8.02% (active)
3,O=C(Nc1ccccc1O)c1ccc(-c2ccc(Cl)cc2Cl)o1,101% (inactive)
4,COc1cc(/C=C2\CN(C)C/C(=C\c3cc(CN4CCCCC4)c(O)c(OC)c3)C2=O)cc(CN2CCCCC2)c1O,20% (inactive)
5,Fc1ccc(Oc2ccc(Nc3ncnc4onc(-c5ccccc5)c34)cc2)cc1,95% (inactive)
6,CCCCOCc1cc(CN2CCN(C)CC2)c(O)c2ncccc12,45.6% (inactive)
7,CCOC(=O)C1=C(C)N=c2s/c(=C\c3ccccc3O)c(=O)n2C1c1ccc(OC)c2ccccc12 (stereo not given),-78.2% (active)
8,O=C(NC1CCN(Cc2ccccc2)CC1)c1cc(C(=O)NC2CCN(Cc3ccccc3)CC2)cc(C(=O)NC2CCN(Cc3ccccc3)CC2)c1,84.6% (inactive)
9,CCC1=C[C@]2(C3CC(=O)N(c4ccccc4)C3=O)CC(C(C)(C)C)C[C@@H]2[C@@H]2C(=O)N(c3ccccc3)C(=O)[C@H]12 (stereo not given in full),88.4% (inactive)
10,CCOC(=O)c1sc(-c2ccc(OS(=O)(=O)C[C@]34CCC(CC3=O)C4(C)C)c(C=O)c2)nc1C,10.5% (inactive)
11,O=C(CN1C(=O)/C(=C\c2ccc(Cl)cc2)SC1=S)Nc1ncc(Cc2ccc(Cl)cc2)s1,105% (inactive)
12,O=C(c1nc2ccccc2[nH]1)C1C(c2cccc([N+](=O)[O-])c2)C2CC3CCCCC3N2[C@@]12C(=O)Nc1cc(Cl)ccc12 (stereo not given in full),37.9% (inactive)
13,COc1ccc(-c2nc(-c3ccccn3)c(-c3ccccn3)n2CC(C)C)cc1OC1CCCC1,21.9% (inactive)
14,CCCC(c1nnnn1C1CCCCC1)N1CCN(C(=O)c2ccco2)CC1 (stereo not given),22.4% (inactive)
15,CNC(=O)c1cc(Oc2ccc(CC(=O)Nc3cc(C(C)(C)C)cn3C)cc2)ccn1,105% (inactive)
16,COc1ccc2oc(=O)cc(Cn3cc(Cn4cnc5c4c(=O)n(C)c(=O)n5C)nn3)c2c1,105% (inactive)
17,COc1c(B(O)O)cccc1-c1nc2ccc3n[nH]c(F)c3c2c2c1CCCC2,59.7% (inactive)
18,Oc1c(CN2CCN(c3ccccc3F)CC2)cc(Br)c2cccnc12,-13.5% (active)
19,Cc1cccc2c(=O)c3c(sc12)c(N1CCNCC1)nc1ccccc13,27.6% (inactive)
20,COc1ccc(-c2c(-c3ccc(OC)c(O)c3)cnc3ncnn23)cc1,99.1% (inactive)
